According to the supplement of paper PMC3545927:
This is one part of the list. The true hit rate is not given.

Target: furin, P09958
Assay: furin cleavage Z-score vs untreated control; higher = more cleavage, active = 3.5 or more, inactive = 1 or less, 8 variable residues between constant flanks
In short: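 Magnetic beads held 8-mer peptides by the N-terminus, each fused to a cDNA oligonucleotide, and purified furin was added for 7.5, 15 or 30 min. Released DNA was sequenced after PCR adapter tagging. The cleavage Z-score is the log count relative to furin-free reactions, lowess-adjusted and divided by median absolute deviation.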
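Also: purified furin at 1:10 enzyme:substrate in 50 mM HEPES pH 7.5.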

Chain of furin, P09958 (P09958 whole entry): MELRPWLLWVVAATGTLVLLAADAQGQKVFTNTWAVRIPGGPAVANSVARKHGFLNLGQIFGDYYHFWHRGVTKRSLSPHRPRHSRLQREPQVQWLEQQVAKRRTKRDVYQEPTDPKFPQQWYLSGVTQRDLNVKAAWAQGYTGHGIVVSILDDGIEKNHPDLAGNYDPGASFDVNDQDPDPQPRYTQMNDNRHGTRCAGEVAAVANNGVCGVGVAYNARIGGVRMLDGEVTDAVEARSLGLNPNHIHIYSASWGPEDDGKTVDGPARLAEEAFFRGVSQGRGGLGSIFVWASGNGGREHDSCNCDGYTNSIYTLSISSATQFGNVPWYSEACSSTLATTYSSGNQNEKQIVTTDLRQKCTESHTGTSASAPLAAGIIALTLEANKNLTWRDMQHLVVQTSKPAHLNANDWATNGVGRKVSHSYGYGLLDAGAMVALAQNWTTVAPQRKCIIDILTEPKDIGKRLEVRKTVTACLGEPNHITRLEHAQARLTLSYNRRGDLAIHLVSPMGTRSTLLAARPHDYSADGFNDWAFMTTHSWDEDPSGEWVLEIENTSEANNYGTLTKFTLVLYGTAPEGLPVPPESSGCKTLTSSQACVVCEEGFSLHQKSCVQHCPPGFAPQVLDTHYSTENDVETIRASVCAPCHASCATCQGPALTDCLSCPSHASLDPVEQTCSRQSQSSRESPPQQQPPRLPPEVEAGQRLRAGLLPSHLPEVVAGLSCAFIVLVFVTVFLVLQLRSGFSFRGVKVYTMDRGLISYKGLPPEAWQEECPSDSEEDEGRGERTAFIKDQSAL

Row | Sequence | furin cleavage Z-score (7.5 min) | furin cleavage Z-score (15 min) | furin cleavage Z-score (30 min)
1 | CAEVPCHRPGAGNASASA [HC2416] | -0.244 (inactive) | -0.922 (inactive) | 0.598 (inactive)
2 | CATKVCGAPPAGNASASA [HC441] | 0.138 (inactive) | 0.123 (inactive) | -0.197 (inactive)
3 | CARPRRGSHPAGNASASA [FS-2359] | 0.189 (inactive) | 1.65 | 2.41
4 | CARPRRGSLRAGNASASA [FS-2502] | -1.01 (inactive) | -0.431 (inactive) | 1.07
5 | CARPRRFFPGAGNASASA [FS-1964] | -0.922 (inactive) | -0.718 (inactive) | -0.224 (inactive)
6 | CARPRRSAGKAGNASASA [FS-2059] | 6.62 (active) | 6.92 (active) | 6.48 (active)
7 | CARPRRSAPKAGNASASA [FS-3200] | 8.12 (active) | 8.75 (active) | 6.05 (active)
8 | CARPRRRLGPAGNASASA [FS-2503] | 0.585 (inactive) | 1.48 | 1.2
9 | CARPRRSAHRAGNASASA [FS-1863] | 8.93 (active) | 9.74 (active) | 8.89 (active)
10 | CAYVVTSTWVAGNASASA [HC2149] | 0.323 (inactive) | -0.464 (inactive) | -0.44 (inactive)
11 | CANGVCWTVYAGNASASA [HC698] | -1.07 (inactive) | 2.25 | -1.18 (inactive)
12 | CANIIMFAPTAGNASASA [HC1576] | -0.25 (inactive) | -0.574 (inactive) | -0.569 (inactive)
13 | CAARGGRAAIAGNASASA [HC1627] | 0.309 (inactive) | -1.06 (inactive) | 0.234 (inactive)
14 | CARVGRSVTDAGNASASA [FS-3117] | 9.08 (active) | 9.86 (active) | 8.63 (active)
15 | CARKGRVVIDAGNASASA [FS-2263] | -1.41 (inactive) | -0.368 (inactive) | 0.767 (inactive)
16 | CALVGLMALTAGNASASA [HC572] | -0.292 (inactive) | -0.497 (inactive) | -0.985 (inactive)
17 | CARVCCSMSYAGNASASA [HC1993] | -1.56 (inactive) | 0.796 (inactive) | 0.275 (inactive)
18 | CARVGRSSKQAGNASASA [FS-2838] | 0.0354 (inactive) | 0.533 (inactive) | 2.07
19 | CAMALYDVVTAGNASASA [HC1457] | -0.109 (inactive) | -0.594 (inactive) | 1.06
20 | CARVGRGVSIAGNASASA [FS-2195] | -0.488 (inactive) | -0.0472 (inactive) | 2.09
21 | CARVGRQVVTAGNASASA [FS-2470] | 1.41 | 4.05 (active) | 2.16
22 | CARVPRDPSTAGNASASA [FS-2620] | 0.232 (inactive) | 0.063 (inactive) | 1.18
23 | CARVCRSDNTAGNASASA [FS-2194] | 2.3 | 1.13 | 4.01 (active)
24 | CARVGRSLPTAGNASASA [FS-2098] | 8.92 (active) | 10.2 (active) | 8.81 (active)
25 | CARKGRSEDIAGNASASA [FS-2341] | 0.928 (inactive) | 1.18 | -0.197 (inactive)
